HCV inh: HCV inhibition; Huh7.5.1 HCVcc-Cre infection, luciferase reporter, 44 h; Potency, µM (top dose mostly 41.8 µM), without a hit: top-dose activity change, negative = inhibition, hits mostly inhibitors; actives 3.4% (n = 340,000); AID 651820
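A cell-based infection assay in which seeded cells (1,000 per well) receive test compound after 4 h, are inoculated with HCVcc-Cre at approximately 0.5 moi, and are incubated 44 h before luminescence detection.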
AMA1 RON2 block: AMA1-RON2 (P. falciparum) interaction inhibition; AlphaScreen AMA1-biotinylated RON2 peptide binding; Potency, µM (highest dose often 58.2 µM), inactives show top-dose activity change, negative = inhibition, usual class: inhibitors; actives 0.2% (n = 360,000); AID 720542;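 also: 0% = vehicle wells and -100% = peptide control; nearly all actives have a fitted effect of over 45% in size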
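AMA1 (3D7) with his tag at 25 nM final met compounds first, then biotinylated RON2 peptide at 25 nM; detection used donor plus acceptor beads, 10 µg/mL apiece, read by AlphaScreen after 30 min at room temperature.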
Pf growth 48h: inhibits P. falciparum growth in the first generation, 48 h | P. falciparum luciferase growth in erythrocytes, 48 h | Potency, µM (highest dose often 28.7 µM), for the others: at the highest dose activity change, negative = inhibition, hits mostly inhibitors | actives 5.9% (n = 310,000) | AID 504832
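Firefly luciferase activity from engineered P. falciparum reports growth; inhibitors lower the luminescent signal. Cultures contained 2% hematocrit erythrocytes at 0.1% final parasitemia.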
AmpC no deterg: AmpC beta-lactamase inhibition without detergent. AmpC nitrocefin hydrolysis, absorbance 480 nm, 0.0001% Triton. actives 0.52% (n = 330,000). Potency, µM (highest dose often 57.1 µM), for inactives: at the highest dose activity change, negative = inhibition, actives largely listed as inhibitors;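 also: plate controls were no compound for no effect and no enzyme for full effect; nearly all actives have a fitted effect of over 20% in size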
Target sequence (P00811 whole entry, looked up): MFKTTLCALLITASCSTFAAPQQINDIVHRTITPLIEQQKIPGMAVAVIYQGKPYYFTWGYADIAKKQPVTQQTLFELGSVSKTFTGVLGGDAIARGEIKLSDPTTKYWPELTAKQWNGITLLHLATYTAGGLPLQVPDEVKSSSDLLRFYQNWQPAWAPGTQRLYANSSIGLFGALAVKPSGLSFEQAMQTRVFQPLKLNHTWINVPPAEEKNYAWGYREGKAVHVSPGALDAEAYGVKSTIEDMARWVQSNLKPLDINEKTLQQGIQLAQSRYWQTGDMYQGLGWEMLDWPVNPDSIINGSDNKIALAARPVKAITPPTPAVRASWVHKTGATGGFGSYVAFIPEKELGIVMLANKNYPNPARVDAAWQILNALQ
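20 mM phosphate pH 7.0 + 0.01% (detergent screen) or 0.0001% Triton X-100; 5.3 nM AmpC reagent; cpd preinc 15 min RT; nitrocefin (800 uM stock) to start; A480 q20 s × 4 min; Activity was normalised to no-enzyme and no-compound control wells.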
Pf growth 96h: inhibits malaria parasite growth, 96 h; P. falciparum luciferase reporter growth, 96 h; Potency, µM (series often up to 28.7 µM), for inactives: top-dose activity change, negative = inhibition, hits mostly inhibitors; AID 504834; actives 6.9% (n = 320,000)
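Luminescence readout: decreased luciferase signal marks inhibited growth of reporter-expressing P. falciparum in infected red cells (2% hematocrit, 0.05% parasitemia final), exposed to compound two generations (96 h, 37 C, 5% CO2).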
AmpC inh detg: blocks E. coli AmpC beta-lactamase in detergent assay | P00811 | AID 485294 | AmpC hydrolysis of nitrocefin, absorbance 480 nm, 0.01% Triton | actives 0.041% (n = 370,000) | Potency, µM (titrated, usually from 114 µM), for the others: at the highest dose activity change, negative = inhibition, hits mostly inhibitors;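 also: 0% = no-compound wells and -100% = no-enzyme wells; nearly all actives have a fitted effect of over 25% in size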
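20 mM phosphate pH 7.0 + 0.01% (detergent screen) or 0.0001% Triton X-100; 5.3 nM AmpC reagent; cpd preinc 15 min RT; nitrocefin (800 uM stock) to start; A480 q20 s × 4 min; Activity was normalised to no-enzyme and no-compound control wells.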
Active calls of the source: *; ? = inconclusive; / = not tested or not shown; [ ] = remark or other dose. Rows were chosen to be rich in hits. Some 11% of all compounds tested hit in one or more screens of this group. Calls follow the shape of the dose curve; as a rule, active = well fitted curve in the direction sought with a large enough effect; inconclusive = small, poorly fitted or top-dose-only effect, or another doubt; inactive = no such curve, though single readings can be large; an effect the other way counts as inactive or inconclusive. Unless noted, % is scaled to controls: 0 for no effect and ±100 for the full control effect; potency is read from the fitted curve at half-maximal effect.

SMILES	HCV inh	AMA1 RON2 block	Pf growth 48h	AmpC no deterg	Pf growth 96h	AmpC inh detg
Cc1ccccc1C(=O)N(Cc1nc(-c2ccc(Cl)cc2)no1)C(C)C	/	/	/	/	/	15%
COC(=O)c1ccc(C23CC4(C2)[C@H](CN(C)[C@@H]4c2ccccc2)C3c2ccc(C(F)(F)F)cc2)cc1 (stereo partly drawn)	38%	-28%	10µM*	25%	?	-4%
Cc1ccc(C(=O)Nc2cccc(S(=O)(=O)N(C)c3ccccc3)c2)o1	?	10%[11.6 µM]	8.3µM*	-29%	13µM*	7%
Cc1ccc(S(=O)(=O)N2CCN(C(=O)/C=C/c3ccco3)CC2)cc1	9%	7%	6.6µM*	7%	1.9µM*	-5%
O=C(NNC(=S)NC(=O)c1ccccc1[N+](=O)[O-])c1ccccc1O	-14%	0.71µM*	?	-23%	16%	4%
CCN(CC)C(=O)CSc1n[nH]c(=O)n1CCc1ccccc1	14%	?	-2%	1%	0%	?
CN(CCOc1ccc(-c2ccn(S(=O)(=O)c3ccc(Cl)cc3)n2)cc1)c1ccccn1	1.1µM*	-16%	10µM*	-20%	10µM*	-11%
CC(CNC(=O)Cn1ccc2cc(S(=O)(=O)N3CCCCC3)ccc21)c1ccccc1 (stereo not drawn)	/	/	/	/	/	6%
O=C(NCc1nc2ccccc2[nH]1)C1=C[C@@H](c2csc3ccccc23)C[C@@H](OCc2ccc(CO)cc2)O1	6%[8.37 µM]	63%	?	-3%	3.3µM*	-1%
CCN1CCCc2cc(CN(CCN3CCOCC3)C(=S)Nc3ccc(OC)c(OC)c3)ccc21	10%	-10%	5%	41%	?	7%
COc1ccc(-c2nnc(SCC(=O)Nc3ccc(C)c(Cl)c3)nc2-c2ccc(OC)c(OC)c2)cc1OC	/	/	/	/	/	8%
Cc1ccc(CN2C(=O)C(Cc3ccccc3)Nc3ncnc(N4CCCCC4)c32)cc1 (stereo not drawn)	?	0%	1.7µM*	-28%	4.7µM*	0%
Cc1ccc(NC(=O)C(=O)NNC(=O)c2cccs2)cc1	18%	81%	19%	-33%	?	2%
CCCCn1c(NC(=S)Nc2ccccc2)nc2ccccc21	?	?	5.2µM*	?	?	-6%
Cc1cc(C)c(NC(=O)CSC2=Nc3ccccc3C3=NC(CC(=O)NCc4cccs4)C(=O)N23)c(C)c1 (stereo not drawn)	/	/	/	/	/	-1%
COc1cccc(CN2CCN(Cc3ccc(OC)c(OC)c3)CC2CCO)c1 (stereo not drawn)	4%	4%	-5%	18%	9.3µM*	2%
Cc1nc2ccccc2n1CCc1nc2c3ccccc3nc(SCc3cccc(F)c3)n2n1	/	/	/	/	/	6%
CCOC(=O)C1=C(C)N=C2SCCC(=O)N2[C@@H]1c1cccs1	21%	7%	10µM*	-7%	6%	-1%
O=C(NCCN1CCN(C(=O)NC2CCCCC2)CC1)NC1CCCCC1	6%	-4%	24%	8%	13µM*	-13%
Cc1ccc(S(=O)(=O)Nc2ncnc3sc(C)c(C)c23)cc1	-16%	-13%[11.6 µM]	0%	-18%	-4%	?
CC(Sc1nc2c(c(=O)[nH]1)CCCC2)C(=O)Nc1cc(C(F)(F)F)ccc1Cl (stereo not drawn)	/	/	/	/	/	-3%
CCn1c(=O)n(CC)c2cc(N3CCCC3)c(NC(=O)c3ccccc3F)cc21	13µM*	-5%	?	24%	1.3µM*	?
Cc1cc(OCC(=O)Nc2ccccn2)c2c(C)cc(=O)oc2c1	-18%	-1%	19%	-16%	35%	1%
O=C(C1=C[C@@H](c2csc3ccccc23)C[C@@H](OCc2ccc(CO)cc2)O1)N1CCN(Cc2ccc3c(c2)OCO3)CC1	-9%[8.37 µM]	-17%	?	43%	5.2µM*	7%
C[N+](C)(C)Cc1ccccc1	1%[8.37 µM]	4%	?	-11%	1µM*	-10%
SMILES	HCV inh	AMA1 RON2 block	Pf growth 48h	AmpC no deterg	Pf growth 96h	AmpC inh detg
COc1cccc2cc(C(=O)Nc3ccc(S(=O)(=O)NCC4CCCO4)cc3)c(=O)oc12 (stereo not drawn)	35%	-4%	2.1µM*	-3%	60%	2%
Cc1cc(C)n2c(nc3ccccc32)c1C(=O)NN	4%	76%	-11%	77%	?	-3%
O=C(NCC1CCCO1)C(c1ccc(F)cc1)N(CC1CCCO1)C(=O)c1ccc(-c2ccccc2)[nH]1 (stereo not drawn)	9%	-6%	2.1µM*	167%	26%	-6%
N#Cc1c(NC(=O)CSc2nnc(-c3ccncc3)n2CC2CCCO2)sc2c1CCCC2 (stereo not drawn)	9%	-7%	17%	155%	?	?
CCn1c(CN2CCN(c3cccc(Cl)c3)CC2)nc2c1c(=O)[nH]c(=O)n2C	/	/	/	/	/	21%
CC[N+](C)(C)c1cccc(O)c1	2%[8.37 µM]	-9%	?	-15%	1.7µM*	-2%
O=C1C(c2ccc(F)cc2)N(CCc2ccc(Cl)cc2)C(=O)CN1C1CCCCCC1 (stereo not drawn)	/	/	/	/	/	9%
COc1cc2cc(C(=O)N3CCOCC3)cc(-c3ccc(C)cc3)c2cc1OC	?	0%	?	209%	8.3µM*	-3%
CC(=O)C1C(N2CC2)CC2C3CCC4=CC(=O)CCC4(C)C3CCC21C (stereo not drawn)	0.56µM*	15%	/	/	/	/
Cn1nnnc1Sc1ncnc2scc(-c3cccc(C(F)(F)F)c3)c12	/	/	/	-22%	/	/
CCc1cc(SC#N)cc(CC)c1NC(=O)CCl	?	-2%	10µM*	-12%	?	-15%
O=C(Cc1ccc(S(=O)(=O)N2CCOCC2)s1)NNC(=O)c1ccccc1Cl	36%	-4%[11.6 µM]	-14%	-10%	?	3%
COc1ccc(CN2C(=O)C(Cc3ccccc3)Nc3ncnc(N4CCCCC4)c32)cc1 (stereo not drawn)	-28%	0%	5.2µM*	-19%	12µM*	?
CC(=O)[C@@H]1[C@@H]2C(=O)N(C3CCCCC3)C(=O)[C@@H]2C2c3ccccc3C=CN21 (stereo partly drawn)	/	/	?	16%	?	?
CC1CC(C)CN(C(=O)c2nn(C)c3c2CSc2ccccc2-3)C1 (stereo not drawn)	-18%	-2%	?	48%	5.9µM*	-14%

High-throughput results from PubChem.
